# Source: PubChem (National Center for Advancing Translational Sciences (NCATS))
# FMDV inh: foot and mouth disease virus antiviral activity | Potency, µM (titrated, usually from 57.9 µM), for inactives: at the top dose activity change, negative = inhibition, most hits filed as inhibitors | FMDV antiviral cell-based qHTS | 410,000 tested, 1.2% active; calls by dose curve; tested in HEK293T cells; note: read-out not given here; potency is the fitted concentration of half-maximal effect; nearly all actives have a fitted effect of over 45% in size
# Vaccinia mCherry: inhibitors of vaccinia virus infection (mCherry reporter signal); 310,000 tested, 0.63% active; Potency, µM (series often up to 36.5 µM), for inactives: top-dose activity change, negative = inhibition, hits mostly inhibitors; Vaccinia virus mCherry reporter infection, fluorescence; calls by dose curve; tested in A549 cells; note: potency is the fitted concentration of half-maximal effect; nearly all actives have a fitted effect of over 35% in size
# HCMV inh: blocks human cytomegalovirus replication. HFF cells, HCMV-luciferase reporter, 72 h; active compounds read low. activity change, negative = inhibition, % at 57.5 µM. 410,000 tested, 4.5% active. AID 1259415; in the data active = activity change below about -60%; inconclusive = no clear call, values can overlap the other calls; inactive = above about -39%
#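 After 16 h attachment at 37C, HFF cells received test compound and HCMV-luciferase (1 PFU/cell); reporter luminescence read 72 h later, data normalized against buffer-only and known inhibitor Salinomycin.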
# Vaccinia Venus: inhibitors of vaccinia virus (Venus reporter) | Vaccinia virus Venus reporter expression, fluorescence | Potency, µM (top dose mostly 36.5 µM), inactives show at the highest dose activity change, negative = inhibition, hits mostly inhibitors | 330,000 tested, 0.46% active; calls by dose curve; tested in A549 cells; note: potency is the fitted concentration of half-maximal effect; nearly all actives have a fitted effect of over 30% in size
# Marburg entry inh: inhibitors of Marburg virus binding or cell entry; Potency, µM (top dose mostly 37.8 µM), without a hit: top-dose activity change, negative = inhibition, most hits filed as inhibitors; Marburg virus pseudotyped entry inhibition, cell reporter; 300,000 tested, 1.8% active; AID 540276; calls by dose curve; tested in HEK293 cells; note: potency is the fitted concentration of half-maximal effect
# LASV entry inh: Lassa virus entry inhibition | Lassa virus pseudotype entry inhibition, cell reporter | Potency, µM (series often up to 37.9 µM), for inactives: at the top dose activity change, negative = inhibition, most hits filed as inhibitors | 300,000 tested, 1.2% active | AID 540256; calls by dose curve; tested in HEK293 cells; note: potency is the fitted concentration of half-maximal effect; nearly all actives have a fitted effect of over 50% in size
# * marks the source's active call; other numbers are inactive results; i = inactive; ? = inconclusive; . = no result given; [ ] = another dose, or the depositor's remark. Sampled rows, rich in hits. Any-hit rate of the full collection: about 6.5%. % is set by controls: 0 for no effect and ±100 for the full control effect.
SMILES,FMDV inh,Vaccinia mCherry,HCMV inh,Vaccinia Venus,Marburg entry inh,LASV entry inh
Fc1ccc(Nc2cc3[nH]c(-c4ccccc4)cc3cn2)cc1,.,.,-6,.,.,.
COc1cc(C(=O)Nc2c(C(=O)Nc3ccccc3F)oc3ccccc23)cc(OC)c1OC,3%,-24%,0,-28%,3%[46.1 µM],?
COc1ccc(O)c(C(=O)CC(=O)c2ccc(F)cc2)c1,0%,-2%,4,-10%,13µM*,10µM*
CC(=O)N1CCN([C@@H]2c3cccc4cccc(c34)[C@H]2NS(=O)(=O)c2ccccc2)CC1,.,.,.,.,-7%,.
COC(=O)C1C(c2ccc(C)cc2)CC2CCC1N2C (configuration not stated),.,.,-30,.,.,.
CCS(=O)(=O)N1CCc2cc(C(=O)N3CCN(c4ccc(OC)cc4)CC3)ccc21,52%,-20%,16,-19%,-2%[46.1 µM],?
Cc1ccc(NS(=O)(=O)c2ccc(-n3cccn3)cc2)cc1C,14%,-29%,-93*,-14%,-15%[46.1 µM],-15%[46.1 µM]
COc1ccc(F)cc1S(=O)(=O)NCC(c1ccco1)S(=O)(=O)c1ccc(F)cc1 (configuration not stated),54%,i,-27,-16%,.,0%[46.1 µM]
COC(=O)c1ccc(C)c(NS(=O)(=O)c2ccc(OC)cc2)c1,35%,?,-91*,?,?,?
COc1ccccc1NC(=O)CSc1cn(CC(=O)N2CCCC2)c2ccccc12,-2%,-6%,1,0%,.,12%[46.1 µM]
COc1ccc(S(=O)(=O)c2c(Nc3c(C)cccc3C)sc(C(=O)c3ccc4c(c3)OCO4)c2N)cc1,11%,?,-87*,?,.,?
CCCCCCCn1c2c(c(=N)c3ccccc31)CCC2,5µM*,?,-79*,?,.,.
CCCCCCOc1ccc(/C(C)=N/NC2=NCCN2)cc1,-18%,.,-96*,.,.,.
CN(Cc1ccccc1)C(=S)NC(=O)c1ccccc1,3%,?,7,-9%,?,-27%[46.1 µM]
CC(NC(=O)c1ccccc1Cl)NC(=O)c1ccccc1Cl,-13%,.,59,.,.,.
Cc1ccc([N+](=O)[O-])c2cccnc12,-6%,.,-4,.,-3%,1%
O=C(/C=C/c1ccc(C(F)(F)F)cc1)OC(C(=O)NC1CC1)c1ccccc1 (configuration not stated),.,11%,.,-8%,.,.
CC(C)(C)C(=O)Nc1c(C(=O)N2CCN(c3ccc(F)cc3)CC2)oc2ccccc12,22%,-11%,-82*,-15%,.,20%[46.1 µM]
Cc1cccc(NS(=O)(=O)c2c(C)nc3scc(C)n3c2=O)c1,20%,-27%,-70*,-21%,-2%[46.1 µM],-24%[46.1 µM]
Cc1ccc2nc(N(CCCN(C)C)C(=O)c3ccc(S(=O)(=O)N4CCc5ccccc5C4)cc3)sc2c1,?,?,-103*,?,?,?
O=C(c1ccc(F)cc1F)N1CCC(c2noc(-c3ccc(S(=O)(=O)N4CCCC4)cc3)n2)CC1,-9%,-12%,-1,-12%,-8%[46.1 µM],23%[46.1 µM]
CC1(C)Cc2ccccc2C(/C(=N/O)C(N)=O)=N1,-26%,-1%,62,-11%,3%,28%
CN(C)CCCNc1ncnc2sc(-c3ccccc3)cc12,-14%,.,-6,.,.,.
Cc1cccc(-c2nc3c(C#N)c[nH]n3c2NC2CCCCC2)c1,2%,?,0,?,8%[46.1 µM],-6%[46.1 µM]
COCC(=O)N1CCC(Oc2ccc(C(=O)N3CCCCCCC3)cc2)CC1,18%,i,7,-11%,-2%,-5%
Cc1ccc2[nH]c(=O)c(C(c3nnnn3C3CCCC3)N3CCCc4ccccc43)cc2c1 (configuration not stated),5%,.,133,.,5.8µM*,?
